According to the supplement of paper PMC11732987, “Enantioselective OTUD7B fragment discovery through chemoproteomics screening and high-throughput optimisation” (Communications Chemistry, 2025):

Legend:
Experiment in all cases: log2 ratio of Biotin-Ahx-Ub-VS probe labelling (fragment/DMSO); higher = less target engagement (more negative = stronger competition), active = hit call of the paper (q ≤ 0.05, log2 ratio ≤ -1)
Details in all cases: compound concentration: 200 uM; treatment time: 3 h
USP19 = molecular target: T1, USP19 (UniProt O94966)
T1 sequence (whole entry): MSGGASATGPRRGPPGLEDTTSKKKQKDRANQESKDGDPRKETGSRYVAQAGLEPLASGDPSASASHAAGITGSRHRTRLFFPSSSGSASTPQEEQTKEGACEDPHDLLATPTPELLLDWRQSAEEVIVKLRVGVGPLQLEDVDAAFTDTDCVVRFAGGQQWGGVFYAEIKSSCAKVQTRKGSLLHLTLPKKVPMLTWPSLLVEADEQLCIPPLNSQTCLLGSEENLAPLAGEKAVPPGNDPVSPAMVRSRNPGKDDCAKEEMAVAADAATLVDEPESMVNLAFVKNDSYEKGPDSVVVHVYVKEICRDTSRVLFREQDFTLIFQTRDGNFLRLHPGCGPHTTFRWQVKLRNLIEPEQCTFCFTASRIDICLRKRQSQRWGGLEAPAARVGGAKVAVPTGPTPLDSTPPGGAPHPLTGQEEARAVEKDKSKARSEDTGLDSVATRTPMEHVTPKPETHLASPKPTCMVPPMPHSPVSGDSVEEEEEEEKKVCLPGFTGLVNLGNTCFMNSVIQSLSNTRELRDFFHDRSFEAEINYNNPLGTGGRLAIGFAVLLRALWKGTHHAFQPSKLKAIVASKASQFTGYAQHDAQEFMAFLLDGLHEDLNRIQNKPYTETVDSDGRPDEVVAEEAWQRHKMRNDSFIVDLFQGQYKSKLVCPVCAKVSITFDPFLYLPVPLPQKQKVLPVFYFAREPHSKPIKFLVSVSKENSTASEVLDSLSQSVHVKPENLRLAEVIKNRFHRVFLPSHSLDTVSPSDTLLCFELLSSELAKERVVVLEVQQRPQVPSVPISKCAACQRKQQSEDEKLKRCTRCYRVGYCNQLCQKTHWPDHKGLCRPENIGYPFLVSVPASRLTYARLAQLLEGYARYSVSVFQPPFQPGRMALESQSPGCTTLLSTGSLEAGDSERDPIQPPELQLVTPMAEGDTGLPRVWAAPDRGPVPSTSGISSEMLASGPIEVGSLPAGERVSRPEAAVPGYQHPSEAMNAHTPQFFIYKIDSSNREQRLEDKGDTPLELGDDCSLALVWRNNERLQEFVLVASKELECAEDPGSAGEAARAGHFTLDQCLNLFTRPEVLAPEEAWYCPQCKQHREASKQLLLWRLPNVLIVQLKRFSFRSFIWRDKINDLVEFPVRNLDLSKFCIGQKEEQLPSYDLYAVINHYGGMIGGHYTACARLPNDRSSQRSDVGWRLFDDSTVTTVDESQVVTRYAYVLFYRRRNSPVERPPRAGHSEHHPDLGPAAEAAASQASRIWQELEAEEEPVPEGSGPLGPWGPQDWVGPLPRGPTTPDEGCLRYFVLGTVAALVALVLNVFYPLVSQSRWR
Outline: (§1)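 HEK293T lysate in Tris/CHAPS/IGEPAL buffer with protease inhibitors (495 µg per sample) was given fragment at 200 µM or vehicle for 3 h, in triplicate. It then received Biotin-Ahx-Ub-VS at 0.5 µM final for 1 h. Labelled DUBs were NeutrAvidin-enriched, digested with LysC and trypsin, and run by diaPASEF LC-MS/MS. Values are average log2 fragment/vehicle ratios by unpaired t-test on global-median-normalised Spectronaut quantities of proteins with ≥2 unique peptides.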

USP24 = USP24 (UniProt Q9UPU5)
Outline: as §1

USP25 = molecular target: T2, USP25 (UniProt Q9UHP3)
T2 sequence (whole entry): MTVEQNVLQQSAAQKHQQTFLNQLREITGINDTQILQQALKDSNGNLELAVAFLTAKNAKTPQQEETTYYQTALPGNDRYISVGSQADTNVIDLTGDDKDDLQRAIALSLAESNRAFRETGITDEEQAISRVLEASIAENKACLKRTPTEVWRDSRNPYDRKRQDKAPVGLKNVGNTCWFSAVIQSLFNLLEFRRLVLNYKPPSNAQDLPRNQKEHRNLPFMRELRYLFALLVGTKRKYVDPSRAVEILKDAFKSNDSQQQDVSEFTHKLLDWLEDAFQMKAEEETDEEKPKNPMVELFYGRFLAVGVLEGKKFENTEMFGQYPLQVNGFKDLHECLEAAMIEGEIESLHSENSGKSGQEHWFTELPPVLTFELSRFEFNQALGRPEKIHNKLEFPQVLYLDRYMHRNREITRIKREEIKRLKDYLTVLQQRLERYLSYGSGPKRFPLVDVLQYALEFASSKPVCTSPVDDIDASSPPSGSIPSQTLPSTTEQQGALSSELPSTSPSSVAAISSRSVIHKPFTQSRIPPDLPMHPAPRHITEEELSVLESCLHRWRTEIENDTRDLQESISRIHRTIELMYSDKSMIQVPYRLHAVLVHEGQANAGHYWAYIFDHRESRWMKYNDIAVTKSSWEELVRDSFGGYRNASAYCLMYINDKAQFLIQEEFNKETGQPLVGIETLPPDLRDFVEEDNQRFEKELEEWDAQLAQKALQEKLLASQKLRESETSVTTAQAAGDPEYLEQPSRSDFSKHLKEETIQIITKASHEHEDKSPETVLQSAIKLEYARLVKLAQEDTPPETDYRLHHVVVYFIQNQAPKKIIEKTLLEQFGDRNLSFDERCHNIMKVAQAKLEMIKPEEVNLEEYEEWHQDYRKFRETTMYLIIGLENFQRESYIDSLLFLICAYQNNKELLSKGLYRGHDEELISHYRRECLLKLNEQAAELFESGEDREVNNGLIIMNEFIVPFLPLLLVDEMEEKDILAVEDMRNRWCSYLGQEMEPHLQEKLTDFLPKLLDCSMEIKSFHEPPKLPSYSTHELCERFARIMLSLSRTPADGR
Outline: as §1

USP28 = molecular target: T3, USP28 (UniProt Q96RU2)
T3 sequence (whole entry): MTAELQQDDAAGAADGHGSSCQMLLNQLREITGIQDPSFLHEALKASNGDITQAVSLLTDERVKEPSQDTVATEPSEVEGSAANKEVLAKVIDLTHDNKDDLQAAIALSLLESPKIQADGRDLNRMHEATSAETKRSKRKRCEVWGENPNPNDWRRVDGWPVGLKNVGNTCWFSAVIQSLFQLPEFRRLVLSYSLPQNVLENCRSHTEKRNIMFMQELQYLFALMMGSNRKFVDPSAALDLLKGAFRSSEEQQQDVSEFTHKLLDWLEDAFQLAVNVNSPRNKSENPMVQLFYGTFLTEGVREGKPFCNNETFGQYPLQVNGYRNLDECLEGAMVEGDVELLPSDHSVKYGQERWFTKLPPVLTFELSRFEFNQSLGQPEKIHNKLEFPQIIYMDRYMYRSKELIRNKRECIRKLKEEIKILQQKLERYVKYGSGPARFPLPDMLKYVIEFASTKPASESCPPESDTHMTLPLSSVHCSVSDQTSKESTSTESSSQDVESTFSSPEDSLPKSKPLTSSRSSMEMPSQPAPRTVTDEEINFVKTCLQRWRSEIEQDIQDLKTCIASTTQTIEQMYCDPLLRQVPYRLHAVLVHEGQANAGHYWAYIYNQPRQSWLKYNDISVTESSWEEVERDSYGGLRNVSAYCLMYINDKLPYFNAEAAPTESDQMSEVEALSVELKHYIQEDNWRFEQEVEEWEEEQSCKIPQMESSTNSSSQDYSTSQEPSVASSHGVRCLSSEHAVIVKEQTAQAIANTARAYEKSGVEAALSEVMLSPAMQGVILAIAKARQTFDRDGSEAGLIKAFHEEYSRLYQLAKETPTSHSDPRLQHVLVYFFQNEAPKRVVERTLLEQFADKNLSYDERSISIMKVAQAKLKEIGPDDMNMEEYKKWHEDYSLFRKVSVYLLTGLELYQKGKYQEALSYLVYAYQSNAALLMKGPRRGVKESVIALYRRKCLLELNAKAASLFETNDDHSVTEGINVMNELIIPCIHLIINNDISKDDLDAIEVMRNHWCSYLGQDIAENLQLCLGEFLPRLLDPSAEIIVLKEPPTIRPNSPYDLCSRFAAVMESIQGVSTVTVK
Outline: as §1

Measured: log2 ratio of Biotin-Ahx-Ub-VS probe labelling

Sequence of USP24 (Q9UPU5 whole entry): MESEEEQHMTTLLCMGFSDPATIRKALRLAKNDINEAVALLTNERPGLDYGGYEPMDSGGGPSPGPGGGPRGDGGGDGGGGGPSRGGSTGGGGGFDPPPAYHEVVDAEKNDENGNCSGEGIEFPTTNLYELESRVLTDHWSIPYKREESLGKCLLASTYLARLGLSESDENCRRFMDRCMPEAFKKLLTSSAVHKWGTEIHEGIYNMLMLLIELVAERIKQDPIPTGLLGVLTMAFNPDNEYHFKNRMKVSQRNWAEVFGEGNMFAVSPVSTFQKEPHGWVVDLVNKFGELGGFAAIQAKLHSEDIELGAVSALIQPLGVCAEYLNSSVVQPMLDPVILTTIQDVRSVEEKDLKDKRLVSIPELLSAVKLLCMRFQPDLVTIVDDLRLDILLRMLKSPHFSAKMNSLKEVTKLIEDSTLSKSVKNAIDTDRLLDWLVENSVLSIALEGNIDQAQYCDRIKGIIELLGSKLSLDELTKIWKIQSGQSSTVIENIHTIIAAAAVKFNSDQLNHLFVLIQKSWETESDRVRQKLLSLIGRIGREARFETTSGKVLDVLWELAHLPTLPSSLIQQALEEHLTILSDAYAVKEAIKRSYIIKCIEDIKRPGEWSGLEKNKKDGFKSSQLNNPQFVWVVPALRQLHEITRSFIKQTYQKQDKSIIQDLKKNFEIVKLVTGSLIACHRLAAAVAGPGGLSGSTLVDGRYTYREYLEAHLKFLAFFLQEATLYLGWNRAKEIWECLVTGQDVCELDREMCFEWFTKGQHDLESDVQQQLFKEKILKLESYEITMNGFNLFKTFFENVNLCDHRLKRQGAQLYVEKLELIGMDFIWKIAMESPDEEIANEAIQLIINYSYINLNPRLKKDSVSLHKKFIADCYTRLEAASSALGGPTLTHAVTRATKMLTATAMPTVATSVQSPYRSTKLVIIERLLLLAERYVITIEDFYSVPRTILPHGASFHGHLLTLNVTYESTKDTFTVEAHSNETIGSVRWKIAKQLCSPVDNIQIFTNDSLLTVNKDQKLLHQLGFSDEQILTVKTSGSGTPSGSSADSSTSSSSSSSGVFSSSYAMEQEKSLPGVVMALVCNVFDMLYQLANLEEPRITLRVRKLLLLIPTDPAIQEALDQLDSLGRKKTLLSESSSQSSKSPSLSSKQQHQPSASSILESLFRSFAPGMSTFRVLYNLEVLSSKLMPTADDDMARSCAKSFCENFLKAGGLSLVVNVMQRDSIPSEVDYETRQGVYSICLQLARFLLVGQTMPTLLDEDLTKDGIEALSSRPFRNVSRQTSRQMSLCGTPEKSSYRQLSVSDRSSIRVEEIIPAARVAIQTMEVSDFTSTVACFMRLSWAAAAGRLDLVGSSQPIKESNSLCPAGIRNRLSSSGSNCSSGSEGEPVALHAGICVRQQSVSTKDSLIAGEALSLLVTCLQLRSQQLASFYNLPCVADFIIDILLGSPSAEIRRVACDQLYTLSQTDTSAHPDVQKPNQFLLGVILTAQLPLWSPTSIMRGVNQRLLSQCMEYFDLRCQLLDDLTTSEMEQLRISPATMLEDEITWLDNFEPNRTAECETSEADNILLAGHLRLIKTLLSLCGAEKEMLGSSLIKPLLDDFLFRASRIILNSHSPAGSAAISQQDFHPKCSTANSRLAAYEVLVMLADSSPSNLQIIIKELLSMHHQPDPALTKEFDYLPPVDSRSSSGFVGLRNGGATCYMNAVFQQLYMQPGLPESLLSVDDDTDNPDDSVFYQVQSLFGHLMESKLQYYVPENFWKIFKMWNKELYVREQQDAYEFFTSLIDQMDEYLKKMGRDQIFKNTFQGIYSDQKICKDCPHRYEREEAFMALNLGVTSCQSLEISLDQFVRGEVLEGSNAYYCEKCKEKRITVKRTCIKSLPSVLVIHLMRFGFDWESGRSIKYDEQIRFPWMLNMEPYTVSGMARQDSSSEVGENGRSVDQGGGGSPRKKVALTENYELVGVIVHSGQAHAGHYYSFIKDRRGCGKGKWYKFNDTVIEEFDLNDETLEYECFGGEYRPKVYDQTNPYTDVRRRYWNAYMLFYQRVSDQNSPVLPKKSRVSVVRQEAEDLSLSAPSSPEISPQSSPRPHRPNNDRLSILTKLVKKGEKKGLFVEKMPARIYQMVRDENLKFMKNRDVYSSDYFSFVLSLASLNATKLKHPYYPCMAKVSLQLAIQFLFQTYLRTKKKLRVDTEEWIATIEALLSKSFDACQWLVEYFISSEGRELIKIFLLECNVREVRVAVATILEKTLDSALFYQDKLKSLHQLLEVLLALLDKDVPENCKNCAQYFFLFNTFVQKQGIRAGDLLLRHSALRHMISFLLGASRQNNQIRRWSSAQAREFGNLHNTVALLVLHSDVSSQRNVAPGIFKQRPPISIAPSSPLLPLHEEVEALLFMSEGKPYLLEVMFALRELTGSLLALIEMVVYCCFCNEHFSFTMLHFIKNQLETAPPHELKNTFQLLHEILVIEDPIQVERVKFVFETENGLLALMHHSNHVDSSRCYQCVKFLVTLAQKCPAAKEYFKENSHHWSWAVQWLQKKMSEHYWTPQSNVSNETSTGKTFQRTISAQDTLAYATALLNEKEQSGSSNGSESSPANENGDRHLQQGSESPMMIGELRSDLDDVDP

Cl.Cn1cnc2cc(CNC(=O)CCl)ccc21
inactive: USP19 -0.154 | USP24 -0.0163 | USP25 -0.177 | USP28 -0.154
